# According to paper PMC4336329 (PLoS ONE, 2015):
# About 14,000 (4.5%) of roughly 310,000 compounds showed an effect of 50% or more. The effect is printed as a negative number. What follows is part of a selection rich in strong results, with near analogues and random picks from the rest.
# Target: human ether-à-go-go-related gene (hERG) potassium channel (human, UniProt Q12809)
# Experiment: primary screen, population patch clamp on CHO cells stably expressing hERG; higher = less effect of the substance
# 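Also: peak tail current of the secondary pulse compared with the same well before compound.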
# Sequence of human ether-à-go-go-related gene (hERG) potassium channel (Q12809 whole entry, looked up): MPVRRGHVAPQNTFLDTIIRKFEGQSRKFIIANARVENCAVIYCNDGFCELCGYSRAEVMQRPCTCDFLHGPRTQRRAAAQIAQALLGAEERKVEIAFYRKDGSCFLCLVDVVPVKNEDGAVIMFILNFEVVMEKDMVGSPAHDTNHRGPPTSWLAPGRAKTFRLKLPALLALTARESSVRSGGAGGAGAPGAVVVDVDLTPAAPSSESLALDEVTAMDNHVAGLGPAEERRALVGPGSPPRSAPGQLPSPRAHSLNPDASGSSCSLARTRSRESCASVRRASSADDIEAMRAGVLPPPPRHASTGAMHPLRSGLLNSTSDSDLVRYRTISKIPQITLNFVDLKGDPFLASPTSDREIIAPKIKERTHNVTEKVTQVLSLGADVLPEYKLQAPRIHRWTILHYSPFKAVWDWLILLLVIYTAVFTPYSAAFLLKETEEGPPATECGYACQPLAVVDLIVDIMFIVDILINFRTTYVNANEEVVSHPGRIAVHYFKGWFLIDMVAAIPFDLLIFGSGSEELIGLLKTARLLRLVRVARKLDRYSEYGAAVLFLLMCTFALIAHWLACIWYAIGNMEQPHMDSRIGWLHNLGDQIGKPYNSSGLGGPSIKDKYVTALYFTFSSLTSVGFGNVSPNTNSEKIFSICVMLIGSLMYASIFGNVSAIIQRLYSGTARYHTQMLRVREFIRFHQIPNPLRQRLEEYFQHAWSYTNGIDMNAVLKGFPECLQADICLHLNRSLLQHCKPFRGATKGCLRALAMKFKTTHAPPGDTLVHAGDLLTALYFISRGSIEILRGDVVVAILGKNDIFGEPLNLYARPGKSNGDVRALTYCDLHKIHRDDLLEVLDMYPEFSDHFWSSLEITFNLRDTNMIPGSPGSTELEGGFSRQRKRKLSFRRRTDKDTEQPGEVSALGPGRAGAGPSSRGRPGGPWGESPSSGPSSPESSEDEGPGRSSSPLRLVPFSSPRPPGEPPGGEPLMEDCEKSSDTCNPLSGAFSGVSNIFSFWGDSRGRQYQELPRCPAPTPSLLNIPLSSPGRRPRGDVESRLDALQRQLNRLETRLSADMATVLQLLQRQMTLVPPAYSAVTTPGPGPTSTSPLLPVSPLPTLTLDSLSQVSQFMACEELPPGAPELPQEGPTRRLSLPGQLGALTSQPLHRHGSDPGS
row,SMILES,"hERG current change (%, negative = inhibition) at 10uM [%]"
1,CCCCn1c(CCCNC(=O)c2ccco2)nc2ccccc21,-40.5
2,C/C(=N/NC(N)=S)c1ccccc1[N+](=O)[O-],7.13
3,CC(=O)Nc1ccc(CN2CCC(CO)(CCOc3ccccc3)CC2)cc1,-69.9
4,CCS(=O)(=O)N1CCN(C(=O)c2cccc3ccccc23)CC1,12.8
5,O=C(NCC(c1ccco1)N1CCc2ccccc21)c1ccccc1Cl (stereo not drawn),-60.2
6,O=C(O)c1ccc2c(c1)S(=O)(=O)c1ccccc1C2=O,17
7,CC(C)CNC(=S)N1CCC(NC(=O)C23CC4CC(CC(C4)C2)C3)CC1,-7.73
8,CCOC(=O)C1CCCN(c2nc3ccccc3nc2C(C#N)C(=O)OCC)C1 (stereo not drawn),-14
9,Cc1nc(NCCN)c(C#N)c2c1COC(C)(C)C2,16
10,CCCCc1cc(=O)oc2cc(C)cc(OCC(=O)NCC3CCC(C(=O)O)CC3)c12 (stereo not drawn),-1.21
11,O=C(Nc1cc(Cl)cc(Cl)c1)N1CCN(C(=O)C2CCCO2)CC1 (stereo not drawn),-26.4
12,Cn1c(=O)oc2cc(S(=O)(=O)NCCC(=O)Nc3ccc4c(c3)OCCO4)ccc21,2.4
13,Cc1cc(=O)oc2c(C)c(OCC(=O)N3CCN(c4ccc(F)cc4)CC3)ccc12,-65.9
14,O=C(Nc1cccc(-n2cccn2)c1)C1CCCN(Cc2ccccc2F)C1 (stereo not drawn),-30.4
15,CCC1CCCCN1CCCNC(=O)CCNC(=O)Cn1cnc2ccccc2c1=O (stereo not drawn),-0.683
16,COC(=O)c1ccc(NC(=O)CSc2nnc(C)n2-c2ccccc2)cc1,-2.35
17,O=C(CN(c1ccccc1)S(=O)(=O)c1ccccc1)Nc1ccc(F)cc1,22.6
18,C[C@@H]1CC[C@]2(O[C@H](CCO)C[C@@H](O)[C@@H]2O)O1,0.536
19,CN(CC(=O)N1CCN(c2ccc(F)cc2)CC1)S(=O)(=O)c1ccc2c(c1)c(=O)n(C)c(=O)n2C,-0.425
20,Cc1ccc(NC(=O)CCN2C(=O)C3CC=CCC3C2=O)cc1Cl (stereo not drawn),-10.9
21,O=C(Nc1ncccn1)c1ccc([N+](=O)[O-])cc1[N+](=O)[O-],-7.61

row,SMILES,"hERG current change (%, negative = inhibition) at 10uM [%]"
1,Nc1nc(NC(=O)/C=C/c2ccc(F)cc2)nn1-c1ccccc1,-53.4
2,Cc1c(C(=O)N(C)C)sc2nc(-c3ccccn3)[nH]c(=O)c12,-2.71
3,Nc1cc(N)nc(SCC(=O)c2ccc3c(c2)NC(=O)CO3)n1,8.41
4,COC(=O)c1ccc(NC(=S)NC2CCCCC2)cc1,1.13
5,C=CCn1c(COc2ccc(Cl)cc2)nnc1SCC(=O)N/N=C/c1ccccc1,-7.71
6,O=C(CSc1nccn1Cc1ccccc1)Nc1ccccc1,12.4
7,CC(C)CCN1CCN(Cc2nc(-c3ccccc3)cs2)CC1CCO (stereo not drawn),-62.7
8,CCCn1ncc(CN2CCCC(C(=O)c3cccc(OC)c3)C2)c1C (stereo not drawn),-67.8
9,Cc1cc(C)n(CC(C)NC(=O)c2cc(COc3c(F)cccc3F)on2)n1 (stereo not drawn),1.49
10,NC(=O)CSc1nnnn1-c1ccccc1Cl,6.07
11,CCn1nc(C(=O)NNC(=O)CCOc2cc(C)ccc2C)c2ccccc2c1=O,-77.6
12,COc1cc(C2NC(=O)NC(C)=C2[N+](=O)[O-])cc(OC)c1OC (stereo not drawn),9.03
13,COC(=O)[C@H](CC(C)C)NC(=O)Nc1ccccc1F,16.6
14,Nc1nc(NC(=O)/C=C\C(=O)O)nn1-c1ccccc1,27.8
15,CCN(CCNC(=O)CN1CCN(Cc2ccc(Cl)cc2)C1=O)c1ccccc1,-52
16,COC(=O)c1ccccc1NC(=O)CCC(=O)N1CCSc2ccccc21,-12.1
17,C=CCN(CC=C)CCCOc1ccc(C)cc1OC.O=C(O)C(=O)O,-45.1
18,CCCC(=O)NC(=S)Nc1cccc(NC(=O)c2ccccc2Cl)c1,-3.15
19,Cc1ccc(Cn2c(C(C)Nc3nc(-c4ccc(Cl)c([N+](=O)[O-])c4)cs3)nc3cc(C(F)(F)F)ccc32)cc1 (stereo not drawn),5.46
20,Cc1ccc(S(=O)(=O)Nc2ccc(-c3nc4ccc(C)cc4s3)cc2)cc1,2.32
21,Cc1cc(C)cc(NC(=O)CSc2ncc(S(=O)(=O)c3ccccc3)c(=O)[nH]2)c1,13.6
